Source: the supplement of paper PMC6805474

tested on: Schistosoma mansoni schistosomula (LE); test: XTT viability relative to DMSO control; higher = more viable (less active); details: 72 h; 10 µM
Description: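 XTT/PMS was then added for a further 24 h (72 h total) and A450 was read. % viability = (sample - heat-killed control)/(DMSO control - heat-killed control) x 100, from duplicate wells in two independent experiments.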

For CC(C)n1nc(-c2cc3c(Cl)cccc3[nH]2)c2c(N)ncnc21, which XTT viability is on record?
The XTT viability was 54.3%.

For CN1CCN(c2cc(-c3ccc(F)cc3)nc(-c3ccncc3)n2)CC1, which XTT viability is on record?
Its XTT viability is 63%.

With COc1ccc(N(CCc2cccc(C)n2)C(C)=O)cc1 as the molecule, how does the XTT viability read?
The XTT viability was 114%.

How did the XTT viability turn out when Cn1c(=O)c2c(S(C)(=O)=O)snc2n(C)c1=O was run?
The XTT viability was -0.448%.

With O=C(NCc1cc(Cl)cc(Cl)c1)c1c(C(F)(F)F)nc2ccccn12 as the molecule, how does the XTT viability read?
Its XTT viability is 93.7%.

For C[C@]1(O)C[C@@H](c2nc(-c3ccc4ccc(-c5ccccc5)nc4c3)c3c(N)nccn32)C1, which XTT viability is on record?
Its XTT viability is 64%.

With Cc1cccc(Cn2ccc(NC(=O)c3ccc4c(c3)OCO4)n2)c1 as the molecule, how does the XTT viability read?
Its XTT viability is 93.2%.

With COc1cncc(-c2cncc(N3CCN(c4ccncc4)CC3)n2)c1 as the molecule, how does the XTT viability read?
Its XTT viability is 103%.

CC(=O)Nc1ccc(NC(=O)c2cc(-c3cc(Cl)ccc3O)[nH]n2)cc1 was tested. Which XTT viability did it give?
Its XTT viability is 94.2%.

Which XTT viability does the source give for Cc1cccnc1NC(=O)c1cccc(OCc2c(C)noc2C)c1 here?
The XTT viability was 114%.

Which XTT viability does the source give for Cc1cc(NC(=O)c2ccc(Oc3ccc(Cl)cc3O)o2)no1 here?
Its XTT viability is 99.6%.

Which XTT viability does the source give for CC[C@H](CO)NCCN[C@H](CC)CO here?
Its XTT viability is 78.3%.

How did the XTT viability turn out when Nc1ncnc2c1c(-c1cnc3ccccc3c1)nn2CC1CCNCC1 was run?
Its XTT viability is 169%.

With CC(C)c1ncc(-c2ccncc2)c([C@H]2CC[C@H](CNC(=O)c3cccnc3)CC2)n1 as the molecule, how does the XTT viability read?
Its XTT viability is 94%.

How did the XTT viability turn out when O=C(Nc1ccc2c(c1)B(O)OC2)c1ccccc1C(F)(F)F was run?
The XTT viability was 71.1%.

For c1ccc(-c2nc(NC3CCCCC3)cc(C3CC3)n2)nc1, which XTT viability is on record?
Its XTT viability is 16.4%.

How did the XTT viability turn out when CC[C@@H]([C@H](C)O)n1ncn(-c2ccc(N3CCN(c4ccc(OC[C@@H]5CO[C@@](Cn6cncn6)(c6ccc(F)cc6F)C5)cc4)CC3)cc2)c1=O was run?
The XTT viability was 88.8%.

With Brc1c(-c2ccc3c(c2)OCO3)nc2ncccn12 as the molecule, how does the XTT viability read?
Its XTT viability is 99.9%.

How did the XTT viability turn out when O=C(c1cc2ccccc2o1)N1CCN(Cc2ccc3c(c2)OCO3)CC1 was run?
The XTT viability was 110%.

With CNC(=O)c1nn(C)c2c1C(C)(C)Cc1cnc(Nc3ccc(N4CCN(C)CC4)cc3)nc1-2 as the molecule, how does the XTT viability read?
The XTT viability was 157%.

How did the XTT viability turn out when Cc1cnc(N2CCN[C@@H](Cc3ccccc3)C2)nc1Oc1ccc(-n2ccnc2)cc1 was run?
Its XTT viability is 17.8%.

How did the XTT viability turn out when CC(C)(C)n1nc(Cc2ccc(F)c(Cl)c2)c2c(N)ncnc21 was run?
The XTT viability was 98.7%.

Which XTT viability does the source give for CCOc1ccc2cc(-c3nn(C(C)(C)C)c(N)c3C(N)=O)cnc2c1 here?
The XTT viability was 75.2%.

Cc1ccc(S(=O)(=O)Nc2ccc(CN3CCN(C(=O)c4cccc(C#N)c4)CC3)cc2)cc1 was tested. Which XTT viability did it give?
Its XTT viability is 131%.

Which XTT viability does the source give for Cc1cc(C)n(-c2ccc(NC(=O)C3CCN(Cc4cnc(C)s4)CC3)cc2)n1 here?
Its XTT viability is 135%.

How did the XTT viability turn out when CC[P](CC)(CC)=[Au][S][C@H]1O[C@@H](COC(C)=O)[C@H](OC(C)=O)[C@@H](OC(C)=O)[C@@H]1OC(C)=O was run?
The XTT viability was 203%.

Which XTT viability does the source give for c1csc(-c2cnc3sc(NCC4CCOCC4)nn23)c1 here?
The XTT viability was 95.7%.

Which XTT viability does the source give for CC(C(=O)Nc1ccc2oc(-c3ccncc3)nc2c1)c1ccccc1 (stereo not given) here?
Its XTT viability is 89.9%.

How did the XTT viability turn out when CCOc1ccc(-c2nc(CNCCc3ccc(F)cc3)cs2)cc1 was run?
Its XTT viability is 2.26%.

How did the XTT viability turn out when O=C(c1ccc(NCCO)cc1)C1C[C@H]1c1ccc(Cl)cc1 (stereo not given in full) was run?
Its XTT viability is 93.3%.

How did the XTT viability turn out when COC(=O)c1c(NC(=O)c2cc3ccccc3oc2=O)sc2c1CCN(Cc1ccccc1)C2 was run?
The XTT viability was 76.3%.

How did the XTT viability turn out when Brc1cncc(-c2cc(NCCCn3ccnc3)nc(-c3ccccc3)n2)c1 was run?
The XTT viability was 12.9%.

COC(=O)c1c(NC(=O)c2c(F)c(F)c(F)c(F)c2F)sc2c1CCCCC2 was tested. Which XTT viability did it give?
Its XTT viability is 0.615%.

Cc1ccc(S(=O)(=O)N2CCN(C(=O)c3cc(-c4ccccc4)[nH]n3)CC2)cc1 was tested. Which XTT viability did it give?
Its XTT viability is 82.6%.

Nc1ncc(-c2ccc(C(F)(F)F)nc2)cc1-c1ccc(C(F)(F)F)nc1 was tested. Which XTT viability did it give?
The XTT viability was 79.3%.

With FC(F)(F)c1nnc2ccc(Cl)nn12 as the molecule, how does the XTT viability read?
Its XTT viability is 84%.

For Nc1cccnc1Nc1ccc(Cl)cc1, which XTT viability is on record?
Its XTT viability is 157%.

Which XTT viability does the source give for O=C(CCC1CCCCC1)Nc1cccc(-c2nnc(-c3ccco3)o2)c1 here?
Its XTT viability is 145%.

How did the XTT viability turn out when CCN(CC)CCCCCCNc1cc(OC)cc2c(C)ccnc12 was run?
The XTT viability was 59.3%.

With CC(C)n1ncc2c(C(=O)NCC(c3cccs3)N3CCOCC3)cc(-c3ccccc3)nc21 (stereo not given) as the molecule, how does the XTT viability read?
The XTT viability was 71.6%.
